The panel holds about 83,000 compounds, 20% with a hit somewhere; the sample as a whole holds those more often.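 Single-concentration screen, 48 h exposure, 96-well plates. Endpoint: percent growth. Below 10 = active.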 Activity calls are given as the source filed them.
How the values were obtained:
Test in all cases: NCI-60 one-dose screen, 48 h (100 = growth as untreated, 0 = no growth, -100 = all killed)
HOP-62 NSCLC = settings: 10 µM unless noted
NCI-H460 lung = settings: 10 µM unless noted
A549/ATCC NSCLC = settings: 10 µM unless noted
K-562 leukemia = settings: 10 µM unless noted
MALME-3M melanoma = settings: 10 µM unless noted
RXF 393 renal = settings: 10 µM unless noted
SF-295 CNS = settings: 10 µM unless noted
SF-539 CNS = settings: 10 µM unless noted
UACC-257 melanoma = settings: 10 µM unless noted
SNB-75 CNS = settings: 10 µM unless noted
UO-31 renal = settings: 10 µM unless noted
CAKI-1 renal = settings: 10 µM unless noted
A498 renal = settings: 10 µM unless noted
HL-60(TB) leukemia = settings: 10 µM unless noted
MOLT-4 leukemia = settings: 10 µM
RPMI-8226 leukemia = settings: 10 µM unless noted
OVCAR-4 ovarian = settings: 10 µM unless noted
HCC-2998 colon = settings: 10 µM unless noted
786-0 renal = settings: 10 µM unless noted
BT-549 breast = settings: 10 µM

Measured: growth

O=[N+]([O-])c1ccc(F)c([N+](=O)[O-])c1F
inactive: HOP-62 NSCLC 106% | NCI-H460 lung 106% | A549/ATCC NSCLC 96% | K-562 leukemia 11.1% | MALME-3M melanoma 96% | RXF 393 renal 109% | SF-295 CNS 104% | SF-539 CNS 105% | UACC-257 melanoma 103% | SNB-75 CNS 116% | UO-31 renal 78.3% | CAKI-1 renal 103% | A498 renal 93.7% | HL-60(TB) leukemia 92.2% | MOLT-4 leukemia 58% | RPMI-8226 leukemia 93.5% | OVCAR-4 ovarian 116% | HCC-2998 colon 105%

C=CCN1C(=O)C(CC)(CCC(C)C)C(=O)NC1=S (stereo not given)
inactive: HOP-62 NSCLC 113% | NCI-H460 lung 105% | A549/ATCC NSCLC 98.7% | 786-0 renal 97.7% | K-562 leukemia 99.8% | MALME-3M melanoma 96.1% | RXF 393 renal 107% | SF-295 CNS 88.7% | SF-539 CNS 111% | UACC-257 melanoma 89.5% | SNB-75 CNS 96.8% | UO-31 renal 86.4% | CAKI-1 renal 97.7% | A498 renal 112% | HL-60(TB) leukemia 101% | MOLT-4 leukemia 96.6% | RPMI-8226 leukemia 95.1% | OVCAR-4 ovarian 106% | BT-549 breast 106% | HCC-2998 colon 124%

O=C(O)c1nn(Cc2ccc(Cl)cc2)c2ccccc12
inactive: HOP-62 NSCLC 108% | NCI-H460 lung 105% | A549/ATCC NSCLC 102% | 786-0 renal 108% | K-562 leukemia 104% | MALME-3M melanoma 113% | RXF 393 renal 123% | SF-539 CNS 102% | UACC-257 melanoma 93.1% | SNB-75 CNS 95.9% | UO-31 renal 95.7% | CAKI-1 renal 106% | A498 renal 96.5% | HL-60(TB) leukemia 103% | MOLT-4 leukemia 111% | RPMI-8226 leukemia 98.4% | OVCAR-4 ovarian 100% | BT-549 breast 122% | HCC-2998 colon 120%

CC(/C=N/N=C(N)N)=N\N=C(N)N
active: HCC-2998 colon -62.9%
inactive: HOP-62 NSCLC 64.2% | NCI-H460 lung 82.7% | 786-0 renal 55.6% | K-562 leukemia 56.1% | MALME-3M melanoma 126% | SF-295 CNS 85.5% | SF-539 CNS 51.9% | SNB-75 CNS 63.7% | UO-31 renal 46.9% | CAKI-1 renal 57.7% | A498 renal 83.9% | HL-60(TB) leukemia 77.6% | MOLT-4 leukemia 98.6% | RPMI-8226 leukemia 74.3% | OVCAR-4 ovarian 66.3%

Nc1nc(N)c(-c2ccc(Cl)c(Cl)c2)c(/C=C/c2ccc(S(=O)(=O)F)cc2)n1
inactive: HOP-62 NSCLC 91.3% | NCI-H460 lung 77% | A549/ATCC NSCLC 81.3% | 786-0 renal 76.9% | K-562 leukemia 53.4% | MALME-3M melanoma 86.9% | RXF 393 renal 90.6% | SF-539 CNS 80.1% | UACC-257 melanoma 76.3% | SNB-75 CNS 78.4% | UO-31 renal 74.7% | CAKI-1 renal 84.4% | A498 renal 87.7% | HL-60(TB) leukemia 91.9% | MOLT-4 leukemia 76.8% | RPMI-8226 leukemia 93.1% | OVCAR-4 ovarian 100% | BT-549 breast 94.6% | HCC-2998 colon 111%

COc1ccc(-c2ccc(OC)c(OC)c2OC)cc1
active: SF-295 CNS -9.72% | SF-539 CNS 3.98% | SNB-75 CNS -11% | HL-60(TB) leukemia -19.1%
inactive: HOP-62 NSCLC 26.9% | NCI-H460 lung 12% | A549/ATCC NSCLC 38.2% | 786-0 renal 21.3% | K-562 leukemia 10.1% | MALME-3M melanoma 33.2% | RXF 393 renal 11.2% | UACC-257 melanoma 43.2% | UO-31 renal 39.4% | CAKI-1 renal 15.1% | MOLT-4 leukemia 22.7% | OVCAR-4 ovarian 70.6% | BT-549 breast 20.2% | HCC-2998 colon 23.7%

COC(C)(C)CCC[C@H](C)C/C=C/C(C)=C/C(=O)OC(C)C
inactive: HOP-62 NSCLC 107% | NCI-H460 lung 109% | A549/ATCC NSCLC 98.5% | 786-0 renal 85.8% | K-562 leukemia 85.3% | MALME-3M melanoma 85.9% | RXF 393 renal 104% | SF-295 CNS 98.2% | SF-539 CNS 118% | UACC-257 melanoma 101% | SNB-75 CNS 118% | UO-31 renal 84.9% | CAKI-1 renal 85.4% | A498 renal 110% | HL-60(TB) leukemia 79.8% | MOLT-4 leukemia 90% | RPMI-8226 leukemia 62.9% | OVCAR-4 ovarian 90% | BT-549 breast 103% | HCC-2998 colon 101%

CC12CCC(=O)C=C1CCC1C2CCC2(C)C(C(=O)COC(=O)Cc3ccc(N(CCCl)CCCl)cc3)CCC12 (stereo not given)
inactive: HOP-62 NSCLC 106% | NCI-H460 lung 40.5% | 786-0 renal 93.7% | K-562 leukemia 77.5% | MALME-3M melanoma 168% | SF-295 CNS 74.5% | SF-539 CNS 63% | SNB-75 CNS 83.3% | UO-31 renal 72.8% | CAKI-1 renal 27.4% | A498 renal 69.8% | HL-60(TB) leukemia 26.7% | MOLT-4 leukemia 49.5% | RPMI-8226 leukemia 46.4% | OVCAR-4 ovarian 91%
active: HCC-2998 colon -28.3%

c1ccc2nc(OCCN3CC3)ccc2c1
inactive: HOP-62 NSCLC 76.8% | NCI-H460 lung 72.3% | A549/ATCC NSCLC 74.1% | 786-0 renal 84.2% | K-562 leukemia 26.8% | MALME-3M melanoma 113% | RXF 393 renal 59.1% | SF-295 CNS 75.8% | SF-539 CNS 97.5% | UACC-257 melanoma 59% | SNB-75 CNS 77% | UO-31 renal 59.4% | CAKI-1 renal 90.8% | A498 renal 102% | HL-60(TB) leukemia 72.7% | MOLT-4 leukemia 34% | OVCAR-4 ovarian 75.3% | HCC-2998 colon 86.7%
active: RPMI-8226 leukemia 9.61%

CC1(C)CC(=O)CC(C)(C)N1N=O
inactive: HOP-62 NSCLC 97.3% | NCI-H460 lung 114% | A549/ATCC NSCLC 107% | 786-0 renal 109% | K-562 leukemia 111% | MALME-3M melanoma 130% | RXF 393 renal 136% | SF-295 CNS 111% | SF-539 CNS 94.3% | UACC-257 melanoma 104% | SNB-75 CNS 78.7% | UO-31 renal 91.5% | CAKI-1 renal 99.9% | A498 renal 106% | HL-60(TB) leukemia 77.4% | MOLT-4 leukemia 101% | OVCAR-4 ovarian 113% | HCC-2998 colon 97.9%

Cc1cc(NC(=O)NCCOc2ccc(N3C(N)=NC(N)=NC3(C)C)cc2Cl)ccc1S(=O)(=O)F
active: NCI-H460 lung 9.44% | A549/ATCC NSCLC 9.6%
inactive: HOP-62 NSCLC 60.8% | 786-0 renal 35.3% | K-562 leukemia 13% | MALME-3M melanoma 53.3% | RXF 393 renal 53.8% | SF-539 CNS 33.6% | UACC-257 melanoma 32.2% | SNB-75 CNS 71.5% | UO-31 renal 81.6% | CAKI-1 renal 95.1% | A498 renal 79.1% | HL-60(TB) leukemia 18.1% | MOLT-4 leukemia 26.7% | RPMI-8226 leukemia 40.5% | OVCAR-4 ovarian 71.5% | BT-549 breast 52.1% | HCC-2998 colon 47.3%

CC1(C)N=C(N)N=C(N)N1c1ccc(OCCCCOc2ccc(S(=O)(=O)F)cc2)c(Cl)c1
inactive: HOP-62 NSCLC 28.3% | A549/ATCC NSCLC 11.2% | 786-0 renal 20.6% | K-562 leukemia 16.8% | MALME-3M melanoma 45.9% | RXF 393 renal 27.9% | SF-295 CNS 16.3% | SF-539 CNS 12.2% | SNB-75 CNS 38.3% | UO-31 renal 67.7% | CAKI-1 renal 44.5% | A498 renal 29.3% | HL-60(TB) leukemia 19.3% | MOLT-4 leukemia 26.7% | OVCAR-4 ovarian 57% | BT-549 breast 28.8% | HCC-2998 colon 32.4%
active: NCI-H460 lung 4.24% | RPMI-8226 leukemia 7.96%

CC(=O)[O][Hg][c]1nc2c(c(=O)n(C)c(=O)n2C)n1C
inactive: HOP-62 NSCLC 120% | NCI-H460 lung 98.8% | A549/ATCC NSCLC 102% | 786-0 renal 102% | K-562 leukemia 60.3% | MALME-3M melanoma 49.8% | RXF 393 renal 97.6% | SF-295 CNS 98.9% | SF-539 CNS 104% | UACC-257 melanoma 98% | SNB-75 CNS 77.8% | UO-31 renal 104% | CAKI-1 renal 83.5% | A498 renal 125% | HL-60(TB) leukemia 104% | MOLT-4 leukemia 100% | RPMI-8226 leukemia 102% | OVCAR-4 ovarian 95.1% | BT-549 breast 111% | HCC-2998 colon 131%

CN1C(=O)NC(=O)C(N=Nc2ccc(Cl)cc2)C1=O (stereo not given)
inactive: HOP-62 NSCLC 123% | NCI-H460 lung 102% | A549/ATCC NSCLC 101% | 786-0 renal 78.4% | K-562 leukemia 54.7% | MALME-3M melanoma 134% | RXF 393 renal 107% | SF-539 CNS 101% | UACC-257 melanoma 105% | SNB-75 CNS 126% | UO-31 renal 104% | A498 renal 60.9% | HL-60(TB) leukemia 90.7% | MOLT-4 leukemia 96% | RPMI-8226 leukemia 96.1% | BT-549 breast 80.3% | HCC-2998 colon 90.6%

C1CN1c1nc(N2CC2)nc(N2CC2)n1
active: 786-0 renal 9.79% | SF-539 CNS -7.16% | SNB-75 CNS -17.6% | UO-31 renal 1.86% | CAKI-1 renal 6.72% | HL-60(TB) leukemia 0.901%
inactive: HOP-62 NSCLC 31.3% | NCI-H460 lung 16.5% | A549/ATCC NSCLC 59.8% | K-562 leukemia 26.4% | MALME-3M melanoma 49.7% | RXF 393 renal 39% | SF-295 CNS 14.2% | UACC-257 melanoma 43.7% | A498 renal 57.9% | MOLT-4 leukemia 10.5% | RPMI-8226 leukemia 29.3% | OVCAR-4 ovarian 44.6% | BT-549 breast 46.1% | HCC-2998 colon 49.7%

CCOc1cc(C=C(C#N)C#N)cc(Br)c1O
inactive: HOP-62 NSCLC 111% | NCI-H460 lung 102% | A549/ATCC NSCLC 102% | K-562 leukemia 75.2% | MALME-3M melanoma 106% | RXF 393 renal 121% | SF-295 CNS 110% | SF-539 CNS 99.5% | UACC-257 melanoma 107% | SNB-75 CNS 83.5% | UO-31 renal 88.9% | CAKI-1 renal 92.7% | A498 renal 96.4% | MOLT-4 leukemia 85.5% | RPMI-8226 leukemia 105% | OVCAR-4 ovarian 103% | BT-549 breast 99.1% | HCC-2998 colon 99.4%

CNC(=O)Oc1ccccc1
inactive: HOP-62 NSCLC 116% | NCI-H460 lung 104% | A549/ATCC NSCLC 94.9% | 786-0 renal 104% | K-562 leukemia 109% | MALME-3M melanoma 105% | RXF 393 renal 112% | SF-539 CNS 107% | UACC-257 melanoma 102% | SNB-75 CNS 80.7% | UO-31 renal 98.8% | CAKI-1 renal 113% | A498 renal 120% | HL-60(TB) leukemia 120% | MOLT-4 leukemia 106% | RPMI-8226 leukemia 96.4% | OVCAR-4 ovarian 88.7% | BT-549 breast 105% | HCC-2998 colon 119%
